For 13 compounds, growth results are on record in PubChem BioAssay (NCI).

This is part of a sample that, as a whole, favours compounds with a hit. Of some 83,000 tested, about 20% had one in any assay.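 Activity criterion: percent growth below 10, measured after cells in 96-well plates were exposed to a single compound concentration for 48 hours.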 A number with no mark means an inactive call. Activity calls are given as the source filed them.

In the experiment the test system is MDA-MB-468 breast. Description: NCI-60 one-dose screen, 48 h (100 = growth as untreated, 0 = no growth, -100 = all killed). Conditions: 10 µM unless noted.

For the compound `O=C1Nc2ccc(Cl)cc2/C1=N/N=C(c1ccccc1)c1ccccc1`, the growth is 107%.
As for `COc1ccc(NC2=C(Br)C(=O)C(C)=C(C)C2=O)cc1`, the growth is -59% (active).
Consider `CN1C(=C2C(=O)OC(C)(C)OC2=O)CCC1C(=O)NCc1ccc(Cl)cc1Cl` (stereo not drawn), for which the growth was 75%.
Then `O=[N+]([O-])c1ccc(-c2cc3c(Nc4ccc(OCc5cccc(Cl)c5)c(Cl)c4)ncnc3s2)cc1`, with 56.2%.
In the case of `COc1ccc(OC)c2c1C(=O)CC2C` (stereo not drawn), the growth was 99.6%.
In the case of `CC(C)(C)c1ccc(S(=O)(=O)N[C@H]2CC[C@H]3[C@@H]4CCc5cc(OS(=O)(=O)O)ccc5[C@H]4CC[C@]23C)cc1` it was 58.6%.
`CCc1nnc(NC(=O)c2nnn(-c3ccccc3)c2-c2ccco2)s1`: the growth is 95.9%.
In the case of `O=C(Nc1ccc(-n2cc(-c3ccncc3)c(-c3ccc(O)c(Cl)c3)n2)cc1)Nc1cccc(Cl)c1Cl` it was 43.5%.
Take `Nc1nc2c(nnn2C2CC(O)C(CO)O2)c(=O)[nH]1` (stereo not drawn): the growth was 22.8%.
`NC(=O)c1ccc[n+]([C@@H]2O[C@H](COP(=O)([O-])OP(=O)(O)OC[C@H]3O[C@@H](n4cnc5c(N)ncnc54)[C@H](O)[C@@H]3O)[C@@H](O)[C@H]2O)c1`: the growth was 122%.
In the case of `CCc1c(C(=O)N[C@@H]2c3cc(Cl)ccc3CC[C@@H]2O)[nH]c(C)c1C(C)=O` it was 94.1%.
Then `COc1ccccc1/C=C1\COc2ccc(O)c(O)c2C1=O`, with 12.6%.
With `COC(=O)[C@H](Cc1cn(C)cn1)NC(=O)[C@H](CC(C)C)NC(=O)Nc1cc(C(F)(F)F)cc(C(F)(F)F)c1`, the growth is -72.1% [100 µM] (active).
